PubChem BioAssay (EPA / NIEHS)
Active and inactive are the calls of the source. Rule for the calls: active = hit-call score of the fitted dose curve at least 0.9, where 1 is the maximum; inactive = score below 0.9.

Assay: ATG_NFI_CIS: Attagene CIS-FACTORIAL HepG2 Assay for human Nuclear Factor I (NFI) (AID 2282989)
Details: HepG2 cis-regulatory reporter, NFI response element transcription; actives raise or lower the signal
Description: ATG_CIS is a cell-based, multiplexed-readout assay that uses HepG2, a human liver cell line, with measurements taken at 24 hours after chemical dosing in a 24-well plate.ATG_NFI_CIS is one of 52 assay component(s) measured or calculated from the ATG_CIS assay. It is designed to make measurements of mRNA induction, a form of inducible reporter, as detected with fluorescence intensity signals by Reverse transcription polymerase chain reaction (RT-PCR) and Capillary electrophoresis technology.Data from the assay component ATG_NFI_CIS was analyzed into 1 assay endpoint. This assay endpoint, ATG_NFI_CIS, was analyzed with bidirectional fitting relative to DMSO as the negative control and baseline of activity. Using a type of inducible reporter, measures of mRNA for gain or loss-of-signal activity can be used to understand the reporter gene at the transcription factor-level as they relate to the gene NFIA. Furthermore, this assay endpoint can be referred to as a primary readout, because this assay has produced multiple assay endpoints where this one serves a reporter gene function. To generalize the intended target to other relatable targets, this assay endpoint is annotated to the dna binding intended target family, where the subfamily is nuclear factor I.
Human liver HepG2 cells are transiently transfected with multiple reporter transcription units (MRTUs) in 6-well plates using FuGene 6 reagent (Roche; 3 ml FuGene/1 mg DNA). The MRTU constructs are regulated by a cis-regulating element (promoter). […] A major difference between the CIS and TRANS system is that in CIS activities of endogenous TFs are measured, whereas the TRANS assay evaluates changes in activities of exogenous, chimeric NR-Gal4 proteins. […] At the end of 24 hour incubation, total RNA was isolated using TriZol reagent (Invitrogen). The isolated RNA is then reverse-transcribed using oligo(dT) primer and Mo-MLV reverse transcriptase (Invitrogen) with DNAse I (Ambion) treatment for 30 min. The one-tenth of the produced cDNA was amplified by PCR using Taq DNA polymerase (Invitrogen) and two reporter sequence-specific primers. The PCR products were fluorescently labeled by primer extension with 6-arboxyfluorescein (6-FAM) 5'-labeled reporter sequence-specific primer (2 min at 95 C, 20 s at 68 C and 10 min at 72 C) and these products were digested with 5U of HpaI (New England Biolabs) for 2h at 37 C. The fragments were purified using Qiaquick PCR columns (Qiagen), analyzed on an ABI 3130xL genetic analyzer (Applied Biosystems) with peak positions identified by using a set of X-rhodamine (ROX)-labeled MapMarker1000 molecular weight standards (BioVentures). The raw capillary electrophoresis data was processed using Attagraph software (Attagene).

| Compound | outcome | AC50 |
| --- | --- | --- |
| CC12CCC(CC1)C(C)(C)O2 | inactive |  |
| CCCCCCCCCC(C)=O | inactive |  |
| O=C(Cl)c1ccc(C(=O)Cl)cc1 | inactive |  |
| CC(=O)CCC=C(C)C | inactive |  |
| CC1(C)CCC[C@]2(C)[C@H]3CC(=O)O[C@]3(C)CC[C@@H]12 | inactive |  |
| CC(=O)OC1CCCCC1 | inactive |  |
| CCCCCCCC(=O)OCC | inactive |  |
| CC(=O)C(C)C | inactive |  |
| CCCCNC(=S)NCCCC | inactive |  |
| CC(=O)/C=C/C1C(C)=CCCC1(C)C (stereo not given) | inactive |  |
| CCOC(=O)C1=NN(c2ccc(Cl)cc2Cl)C(C)(C(=O)OCC)C1 (stereo not given) | inactive |  |
| COc1nccnc1CC(C)C | inactive |  |
| CC1=CP(=O)(c2ccccc2)CC1 (stereo not given) | inactive |  |
| CCCC(C)C(=O)OCC (stereo not given) | inactive |  |
| CCCCOCC(C)O (stereo not given) | inactive |  |
| Cc1cc(C)c(C=O)c(C)c1 | inactive |  |
| CC/C=C\C/C=C\C/C=C\CCCCCCCC(=O)OC | inactive |  |
| CC1(C)[C@@H]2CC[C@@]1(C)C(=O)C2 | inactive |  |
| O=C(O)c1ccc2c(c1)C(=O)OC2=O | inactive |  |
| CC(C)(C)N | inactive |  |

| Compound | outcome | AC50 |
| --- | --- | --- |
| [Cl][Eu]([Cl])[Cl] | inactive |  |
| CC(c1cc(C(C)(C)C)cc(C(C)(C)C)c1O)c1cc(C(C)(C)C)cc(C(C)(C)C)c1O | inactive |  |
| CC(=O)OC/C=C(/C)CCC=C(C)C | inactive |  |
| O=C(O)C1CCC(C(=O)O)CC1 (stereo not given) | inactive |  |
| CCN(CC)c1cccc(C)c1 | inactive |  |
| CC(C)OC(=O)c1ccccc1 | inactive |  |
| O=C1CCCN1C1CCCCC1 | inactive |  |
| CC(C)(CO)C(O)C(=O)NCCCO (stereo not given) | inactive |  |
| CCCCCCCC(=O)OCC(COC(=O)CCCCCCC)OC(=O)CCCCCCC | inactive |  |
| CCCCCCCCC(CO)CCCCCC (stereo not given) | inactive |  |
| CCC(C)c1ccccc1 (stereo not given) | inactive |  |
| C=CC(=O)OCCCCCCCCCC | inactive |  |
| Cc1noc(NS(=O)(=O)c2ccc(N)cc2)c1C | inactive |  |
| O=C(O)c1cc(O)c2ccccc2c1O | inactive |  |
| CCC1(C)C(=O)N(Cl)C(=O)N1Cl (stereo not given) |  | 60.6 µM (active) |
| COC(OC)(C(=O)c1ccccc1)c1ccccc1 | inactive |  |
| Fc1ccc(Br)cc1 | inactive |  |
| CCCCNS(=O)(=O)c1ccccc1 | inactive |  |
| C=C1C[C@H]2[C@@H]3C=C(C)C4=CC(=O)CC[C@]4(C)[C@H]3CC[C@]2(C)[C@@]1(OC(C)=O)C(C)=O |  | 106 µM (active) |
| CCOC(=O)OC(=O)OCC | inactive |  |
